Hits are enriched below; roughly 3% of the tested compounds scored in any of these assays.
Peg3 imprint: genomic imprint erasure induction; Potency, µM (top dose mostly 60.7 µM), for inactives: at the highest dose activity change, positive = activation, actives largely listed as activators; hit rate 0.02% among 110,000; AID 1948; mouse ES Peg3-LacZ reporter, beta-gal luminescence, 40 h
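Gelatin-coated wells received 300 freshly trypsinized female ES cells with a Peg3LacZ-Neo reporter on the maternal allele, then incubated 40 hours at 37C. BetaGlo was added for 5 minutes at room temperature before a single luminescence read.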
CRE Fsk mod: alters forskolin-stimulated CRE reporter signaling in CHO cells | CHO CRE-bla reporter (cAMP response element driving beta-lactamase), forskolin EC10, beta-lactamase ratio | Potency, µM (top dose mostly 38.2 µM), for the others: top-dose activity change, negative = inhibition, hits mostly activators | hit rate 2.5% among 71,000 | AID 662; active = well fitted activation curve with a large enough effect in the signal ratio, with a control signal flat, not every such curve was filed as active; inconclusive = small, poorly fitted or top-dose-only effect, or effect the other way, or a change in a side signal; the % refers to the signal ratio; note: % of control where 0% means no effect
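CRE-bla CHO cells stimulated with EC10 NKH 477 (water-soluble forskolin) and compound titrations, 3 h at 37C; beta-lactamase read with CCF4 after 2 h at room temperature. Activity from 460/530 nm emission ratio, AC50 values for positive or negative modulation.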
p53ts 39C kill: cytotoxicity in p53ts cells at nonpermissive temperature | H1299-p53A138V viability at 39C, ATP luminescence, 24 h | Potency, µM (series often up to 46.1 µM), without a hit: at the top dose activity change, negative = cell killing, usual class: cytotoxic | hit rate 1.5% among 130,000; note: % is set by controls: 0 for no effect and ±100 for the full control effect; nearly all actives have a fitted effect of over 55% in size
IkB sig inh: IkB pathway inhibition in ABC-DLBCL cells; Potency, µM (titrated, usually from 57.1 µM), inactives show at the highest dose IkBa stabilization activation; AID 445; hit rate 0.04% among 110,000; ABC-DLBCL IkBa-CBG/CBR dual luciferase ratio, 4 h; response scale: scaled: untreated 0%, proteasome inhibitor 100%; active = well fitted curve in the direction sought with a large enough effect in the signal ratio, not every such curve was filed as active; inconclusive = small, poorly fitted or top-dose-only effect, or a change in a side signal; the % refers to the signal ratio;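 note: the direction sought is a rising ratio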
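Luminescence ratio of IκBα-fused green versus native red beetle luciferase in OCI-Ly3 cells, 4 h post-doxycycline with compound; red signal alone, scaled from basal (0%) to zero light (-100%), flagged nonspecific or cytotoxic effects.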
p53ts 32C kill: p53ts cell cytotoxicity, permissive temperature; H1299-p53A138V at 32C, ATP luminescence viability, 24 h; Potency, µM (doses to about 46.1 µM), for the others: at the highest dose activity change, negative = cytotoxicity, actives largely listed as cytotoxic; hit rate 0.93% among 130,000;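 note: 0% = DMSO and -100% = full killing by reference compound; nearly all actives have a fitted effect of over 55% in size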
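ATP-content luminescence (ATPlite) read-out after 24 h compound exposure at 32C in H1299-p53A138V cells (600/well). Tested up to 46 uM. Normalized to DMSO (0%) and 100 uM tamoxifen (100% killing); Hill-fit AC50.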
Starred values were filed as active, the others as inactive; ? = inconclusive; / = no result given; [ ] = another dose, or the depositor's remark. Unless noted, calls come from the whole dose curve; as a rule, active = well fitted curve in the direction sought with a large enough effect; inconclusive = small, poorly fitted or top-dose-only effect, or another doubt; inactive = no such curve, though single readings can be large; an effect the other way counts as inactive or inconclusive. Potency is the fitted concentration of half-maximal effect.

SMILES | Peg3 imprint | CRE Fsk mod | p53ts 39C kill | IkB sig inh | p53ts 32C kill
CC(C)[C@@H]1O[C@H](/C=C\c2ccccc2)OCC1(C)C | / | -5%[7.6 µM] | 11%[9.22 µM] | -2%[11.4 µM] | 2%[9.22 µM]
CC(C)c1ccc(NC(=O)C2CCCN(S(=O)(=O)c3ccc4[nH]c(=O)ccc4c3)C2)cc1 (centres undefined) | -10%[10.9 µM] | / | 10µM* | -2% | ?
CCn1c(C)nc2cc(-c3nc4n(n3)Cc3ccccc3-4)ccc21 | -97% | ? | 0.4µM* | 0% | 0.32µM*
Clc1cccc(Cl)c1-c1nnc2ccc(N3CCOCC3)nn12 | -23% | ? | 17% | -1% | 7%
COc1ccc(C(=O)CSc2nc3cc(C(=O)NC4CCCC4)ccc3c(=O)n2CC2CCCO2)cc1 (centres undefined) | -3%[10.9 µM] | / | -1% | 0% | 9%
COC(=O)C(C(C)=O)C(=O)C(Cc1ccccc1)NC(=O)OCc1ccccc1 (centres undefined) | / | / | 6%[9.22 µM] | / | -6%[9.22 µM]
CC1(C)Cc2ccccc2-c2nnc(SCC(=O)Nc3nc4ccccc4s3)n21 | -4% | 4µM* | -18% | 3% | -1%
CCCN1CCN(CCNC(=O)Nc2cc(Cl)c(OC)cc2OC)CC1 | -7%[10.9 µM] | / | -20% | 1% | -9%
CC(C)c1nnc(NC(=O)c2nc(S(=O)(=O)Cc3ccccc3)ncc2Cl)s1 | -31%[10.9 µM] | / | 6.3µM* | -2% | 20µM*
COc1ccc(-c2cc(-c3ccccc3)nc(N3CCCC3)n2)cc1OC | -13% | 3.2µM* | -5% | 5% | 8%
Cc1ccc(Cl)cc1NC(=O)c1ccc2snnc2c1 | -4%[10.9 µM] | / | 10% | -1% | -5%
Cc1cccn2cc(-c3ccccc3)nc12 | -82% | 6% | ? | 3% | 13µM*
COCCN(CCOC)S(=O)(=O)c1ccc(C(=O)Nc2nnc(C)o2)cc1 | -3% | -1% | -4% | 1% | -1%
COc1ccccc1C(=O)Nc1ccc2c(c1)nc(CCNC(C)=O)n2C | -13% | 6% | 13µM* | 3% | 13µM*
N#Cc1c(N2CCCC2)nc(N)c2c(N)nc(N3CCCC3)cc12 | -14% | ? | 15% | 0% | 13µM*
CCc1nnc2c3ccccc3nc(N3CCN(c4cc(C)ccc4C)CC3)n12 | -11%[10.9 µM] | / | ? | ? | -19%
CCc1ccc2occ(CC(=O)Nc3c(C(=O)Nc4ccc(C)cc4)oc4ccccc34)c2c1 | -3%[10.9 µM] | / | 32µM* | ? | -29%
CCC(C)S(=O)(=O)c1oc(-c2cccs2)nc1S(=O)(=O)c1ccccc1 (centres undefined) | -38%[10.9 µM] | / | 1µM* | ? | 6.3µM*
CN1Cc2sc(N)c(C#N)c2CC1(C)C | 30% | 10µM* | 1% | 0% | -5%
CCC(=O)NCCn1c(C)cc2ccccc21 | -39% | 10µM* | ? | -2% | ?
O=C(/C=C/N1CCOCC1)c1coc2ccccc12 | / | / | ? | / | 16µM*
Cn1c(=O)[nH]c(=O)c2c1nc(CN1CCN(c3cccc(Cl)c3)CC1)n2CCc1ccccc1 | -31% | 13µM* | -29% | 1% | -26%
CN(C)CCCN1c2ccccc2Sc2ccccc21 | -14% | ? | ? | 3%[25.6 µM] | 9%
Cc1sc2nc(C(C)C)nc(SCC(=O)NCc3ccco3)c2c1C | -16% | ? | -12% | ? | 4%
COc1cc2c(cc1OC)-c1cc(NC3CCCC3)nc(=O)n1CC2 | -3% | 5µM* | -4% | -2% | -2%
CCNc1oc(-c2cccc3ccccc23)nc1C#N | -7% | ? | -4% | -1% | -10%
CCC(C)Cn1c(/C=C/c2ccccc2)nc2ccccc21 (centres undefined) | -14%[10.9 µM] | / | 13µM* | ? | ?
Cn1c(C(=O)NCCC2=CCCCC2)cc2c(=O)n3ccccc3nc21 | 6% | 1.6µM* | -9% | 0% | -5%

Screening results: PubChem, National Center for Advancing Translational Sciences (NCATS)
